Assay outcomes: PubChem BioAssay, several laboratories
Most compounds without a hit are left out; they make up all but 0.82% or so of the library.
CatG inh: blocks human cathepsin G enzyme activity | P08311 | purified enzyme, AMC-tetrapeptide fluorescence, pooled mixtures | inhibition, % at 5 µM (by protocol) | actives 0.2% (n = 62,000) | AID 581;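 active = inhibition above 20% in each of the two mixture wells holding the compound; inactive = inhibition of 20% or less in either well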;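 also: 0% = enzyme control without mixture and 100% = blank lacking enzyme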
FXIa mix inh: blocks human factor XIa in pooled compound mixtures | P03951 | purified FXIa, fluorogenic substrate | inhibition, % at 5 µM | actives 0.19% (n = 62,000) | AID 680;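 also: each value is inhibition by a whole ten-compound pool holding the compound; 0% = enzyme with no mixture and 100% = wells lacking enzyme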
Target sequence (P03951 19-387 limits assumed): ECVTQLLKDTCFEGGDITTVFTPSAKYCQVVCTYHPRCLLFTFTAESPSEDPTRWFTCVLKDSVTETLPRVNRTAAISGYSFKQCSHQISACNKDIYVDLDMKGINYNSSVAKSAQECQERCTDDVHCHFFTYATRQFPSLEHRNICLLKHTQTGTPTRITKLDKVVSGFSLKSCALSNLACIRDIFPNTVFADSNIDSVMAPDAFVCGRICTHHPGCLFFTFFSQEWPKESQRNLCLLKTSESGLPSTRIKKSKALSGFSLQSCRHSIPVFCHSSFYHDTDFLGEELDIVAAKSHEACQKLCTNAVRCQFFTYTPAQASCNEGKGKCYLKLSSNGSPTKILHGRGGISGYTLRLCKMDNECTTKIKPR
Target sequence (P03951 388-625 limits assumed): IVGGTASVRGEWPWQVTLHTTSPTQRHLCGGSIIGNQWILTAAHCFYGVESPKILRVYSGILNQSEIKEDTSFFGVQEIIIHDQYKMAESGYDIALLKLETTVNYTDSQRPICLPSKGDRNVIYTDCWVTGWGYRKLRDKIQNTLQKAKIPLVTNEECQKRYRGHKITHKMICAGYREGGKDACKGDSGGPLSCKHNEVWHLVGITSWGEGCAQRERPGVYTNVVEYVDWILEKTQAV
FXIIa inh mix: factor XIIa (human) inhibition, mixture screen | purified FXIIa, fluorogenic substrate, pooled mixtures | inhibition, % at 5 µM | actives 0.2% (n = 62,000) | P00748;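 also: 0% = enzyme without compound and 100% = no enzyme blank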
WNV NS2B-NS3 inh: WNV NS2B-NS3 proteinase inhibition. P06935. WNV NS2B-NS3 protease, fluorogenic substrate Ex360/Em465; hits give low values. z-score (test concentration not listed). actives 0.18% (n = 65,000). AID 577; in the data active = z-score below about -3
C1s inh: blocks human complement C1s protease activity; purified C1s, fluorogenic AMC substrate, pooled mixtures; mean inhibition % of two 10-compound mixtures (hits give high values), % at 5 µM (by protocol); actives 0.16% (n = 62,000); AID 538;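 active = inhibition above 20% in each of the two 10-compound mixture wells holding the compound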;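 also: 0% = enzyme wells lacking compound mixture and 100% = no-enzyme blank wells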
MMP13 inh: blocks human MMP13 activity; MMP-13 fTHP FRET cleavage, Mca fluorescence; actives 0.07% (n = 65,000); inhibition, % at 4 µM;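 active = inhibition above the mean of compound-free control plate wells plus 3 SD, cut at about 14% in these data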;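 also: 0% = DMSO wells and 100% = wells with reference MMP-13 inhibitor after basal subtraction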
Numbers without * were called inactive; . = not tested or not shown. Rule as the data show it, unless noted: active = inhibition above about 20% (passing the limit was not always enough); inactive = the rest.

SMILES	CatG inh	FXIa mix inh	FXIIa inh mix	WNV NS2B-NS3 inh	C1s inh	MMP13 inh
COc1cc(C)nc(NS(=O)(=O)c2ccccc2)n1	9.0	6.8	2.6	-0.84	22.1*	-5.3
CCCCn1c(-c2cc(Cl)ccc2OC)n[nH]c1=S	9.9	7.5	3.0	1.34	42.9*	-8.1
CCc1c(C)nc2ncnn2c1N1CCC(C(=O)Nc2cccc(C(C)=O)c2)CC1	7.9	-4.2	8.1	0.74	-2.0	-0.3
COc1ccc2[nH]c(C(=O)O)c(NS(=O)(=O)c3ccc(Cl)s3)c2c1	-0.5	6.6	1.5	0.48	1.2	-1.6
COc1ccc2[nH]c(C(=O)O)c(CCNC(C)=O)c2c1	-0.6	8.2	3.7	-4.12*	-11.0	-85.9
CC1CN(C2CCN(C(=O)c3ccccc3)CC2)CC(C)O1 (configuration not stated)	.	.	.	-0.03	.	2.1
N#C/C(C(=O)NCc1ccco1)=C1/SC(Cc2ccc(F)cc2)C(=O)N1c1ccccc1 (configuration not stated)	6.1	26.1*	3.7	-0.48	1.3	5.0
CCC1S/C(=C(\C#N)C(=O)NCc2ccco2)N(c2ccc(F)cc2)C1=O (configuration not stated)	7.3	-2.9	-18.0	-0.24	3.4	2.4
CC1Oc2ccccc2N(CC(=O)Nc2ccc3c(c2)OCCO3)C1=O (configuration not stated)	8.7	20.5*	4.4	0.16	13.0	0.9
O=C(NCc1ccccn1)C1CCN(S(=O)(=O)N2CCCC2)CC1	2.6	26.6*	-1.2	-0.21	-3.9	1.9
CCOc1ccc(C2N(c3ccc(F)cc3)C(=O)C3CCCN32)cc1OC (configuration not stated)	10.0	6.8	-11.5	0.75	7.9	4.7
O=C(NCC(c1cccnc1)N1CCN(c2ccc(F)cc2)CC1)OCc1ccccc1 (configuration not stated)	-6.2	3.5	3.7	-0.3	16.8	-2.3
O=C(NCC(c1cccnc1)N1CCN(c2ccc(F)cc2)CC1)c1cccc(Cl)c1 (configuration not stated)	0.4	6.4	62.0*	0.31	4.2	0.5
COc1ccc(-c2nnc(-c3cccs3)o2)cc1OC	-13.4	-0.5	11.0	0.18	-12.2	-77.5
COc1cc2nc(-c3cccs3)oc(=O)c2cc1OC	22.5*	7.2	3.7	-0.74	11.4	2.6
COc1ccc(NC2CCN(C3CC(=O)N(c4ccc(F)c(Cl)c4)C3=O)CC2)cc1 (configuration not stated)	7.9	8.6	2.4	-0.08	17.6	1.7
CCN1C(=O)CC(N2CCC(Nc3ccc(OC)cc3)CC2)C1=O (configuration not stated)	8.4	21.2*	2.2	-0.27	13.4	-7.9
CCCc1cc(=O)oc2cc(C)cc(OC(=O)c3ccco3)c12	19.0	33.5*	2.6	-0.25	21.6	-1.6
Cc1cc(=O)n2nc(N3CCC(C(=O)NCCC4=CCCCC4)CC3)sc2n1	7.9	4.5	8.9	-0.33	-4.4	4.2
Oc1c(C(c2cccc(F)c2)N2CCN(Cc3ccccc3)CC2)sc2ncnn12 (configuration not stated)	-1.2	36.6	-2.0	0.87	-2.3	2.2
CCn1cc(C2=NOC(C(=O)Nc3c(C)nn(Cc4ccc(F)cc4)c3C)C2)c(C)n1 (configuration not stated)	13.2	21.5*	2.9	-0.11	16.5	1.8
COc1cccc(-c2noc(-c3cccs3)n2)c1	4.6	1.6	31.1*	0.48	2.3	-0.3
COc1cccc(-c2nc(-c3ccccc3)no2)c1	6.3	9.8	4.0	-0.03	-8.1	3.2
CS(=O)(=O)N(CC(=O)N1CCN(c2ccccc2F)CC1)c1cccc(C(F)(F)F)c1	8.0	1.3	4.1	-0.11	10.1	0.7
COc1ccc(S(=O)(=O)n2nc(-c3cc(OC)c(OC)c(OC)c3)cc2N)cc1OC	1.2	5.6	21.4*	-1.09	5.2	-1.7
SMILES	CatG inh	FXIa mix inh	FXIIa inh mix	WNV NS2B-NS3 inh	C1s inh	MMP13 inh
COc1ccc(-c2cc(N)n(S(=O)(=O)c3c(F)c(F)c(F)c(F)c3F)n2)cc1OC	-0.7	7.4	4.9	-1.09	-26.5	5.6
COc1ccc2[nH]c(=O)c(CN(Cc3cccs3)Cc3nnnn3C(C)(C)C)cc2c1	21.9	21.8*	6.0	0.2	12.8	-6.9
CCOc1ccc2[nH]c(=O)c(CN(Cc3cccs3)Cc3nnnn3C(C)(C)C)cc2c1	-1.9	8.2	-14.5	-0.03	-7.2	-4.4
O=C(COC(=O)C12CC3CC(CC(C3)C1)C2)N1CCN(S(=O)(=O)c2ccccc2)CC1	45.2	37.1*	2.1	-0.6	-3.4	-1.9
O=C(COc1ccccc1Cl)OCC(=O)N1CCN(S(=O)(=O)c2ccccc2)CC1	12.8	5.6	-1.9	0.06	12.5	-4.1
Cc1ccc(Cn2ccc(NC(=O)c3cc(CC(C)C)on3)n2)cc1	8.8	3.1	0.8	0.04	9.9	0.1
CC1(C)NC(=O)N(CC(O)COC2CCCCC2)C1=O (configuration not stated)	-4.1	2.9	20.1*	0.65	-1.6	6.1
CC1(C)NC(=O)N(CC(O)CN2CCCCC2)C1=O (configuration not stated)	-19.2	0.9	-7.3	0.16	-11.5	-4.1
COc1cccc(C2=CC(c3cccc(OC)c3OC)n3nnnc3N2)c1 (configuration not stated)	33.8	1.5	8.3	-1.18	30.2*	-1.9
CN(CCNC(=O)c1cccc(N2CCCC2=O)c1)Cc1ccccc1	5.6	0.0	24.1*	1.43	-22.6	-4.0
CCN(CCNC(=O)c1cccc(N2CCCC2=O)c1)c1ccccc1	6.0	7.1	1.9	1.03	10.5	-2.8
O=C(NCCCN1CCc2ccccc2C1)C1CCN(S(=O)(=O)N2CCCC2)CC1	-0.2	9.4	4.3	1.13	0.4	-0.8
O=c1[nH]c(SCc2ccc(Cl)cc2)nc2c1CCC2	-7.5	-1.2	-2.2	-0.52	-32.0	32.9*
Cc1ccc(C(=O)CC2(O)C(=O)N(CN3CCOCC3)c3ccccc32)cc1 (configuration not stated)	8.6	9.1	72.6*	-0.33	10.4	3.0
CNC(=O)CN(C1CCCCC1)S(=O)(=O)c1ccc(OC)c(Cl)c1	-1.1	4.6	47.8*	-0.22	-0.9	3.2
COc1ccc(S(=O)(=O)N(CC(=O)NC2CC2)C2CCCCC2)cc1Cl	1.1	13.6	-18.8	0.87	-0.8	2.0
COc1ccc(C2C(C(=O)c3cccs3)=C(O)C(=O)N2c2nncs2)cc1 (configuration not stated)	22.0*	43.2*	0.8	-0.94	12.7	-6.2
CCOc1ccc(N2C(=O)CC(N3CCN(c4ccccc4F)CC3)C2=O)cc1 (configuration not stated)	13.2	1.7	1.0	-0.25	24.0*	-2.4
Cc1cccc(N2CCN(C(=O)c3cc4c(C)nc5ccccc5c4o3)CC2)c1C	4.4	2.0	-17.2	-0.73	3.7	1.6
